Screens: PubChem, The Scripps Research Institute Molecular Screening Center
Sampled rows, rich in hits. Any-hit rate of the full collection: about 1.1%.
OPRM1-OPRD1 inv: mu-delta opioid heterodimer inverse agonism; inhibition, % at 9.3 µM; 340,000 tested, 0.21% active; cell-based MOR-DOR heterodimer luminescence; AID 504357; P35372+P41143; in the data active = inhibition above about 22%, passing the limit was not always enough
MOR-DOR ag: agonists of human mu-delta opioid receptor heterodimerization; activation, % at 9.3 µM; AID 504326; cells, OPRM1-OPRD1 heterodimerization, luminescence; 340,000 tested, 0.3% active
HTR5A ag ctr: counter-screen for OPRM1-OPRD1 agonists: human HTR5A agonism | P47898 | HTR5A agonist assay, luminescence, cell-based | activation, % at 9.3 µM | 340,000 tested, 0.61% active; in the data active = activation mostly above about 9.5%, no sharp cut-off; inactive = mostly below about 7.6%
Target sequence (P47898 whole entry, looked up): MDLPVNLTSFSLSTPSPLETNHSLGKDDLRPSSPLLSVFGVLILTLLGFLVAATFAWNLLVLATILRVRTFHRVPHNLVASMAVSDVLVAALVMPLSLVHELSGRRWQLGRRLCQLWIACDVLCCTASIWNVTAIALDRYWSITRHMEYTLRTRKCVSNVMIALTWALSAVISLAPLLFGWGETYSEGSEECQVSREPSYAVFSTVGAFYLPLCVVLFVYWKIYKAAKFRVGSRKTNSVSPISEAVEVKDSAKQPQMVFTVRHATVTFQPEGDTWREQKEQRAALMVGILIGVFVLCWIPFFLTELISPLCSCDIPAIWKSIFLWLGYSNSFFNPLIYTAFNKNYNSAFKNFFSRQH
HTR5A inv ctr: HTR5A inverse agonism, opioid heterodimer counter-screen | 340,000 tested, 0.083% active | P47898 | HTR5A cell line, luminescence | inhibition, % at 9.3 µM; in the data active = inhibition mostly above about 23%, no sharp cut-off; inactive = mostly below about 18%
OPRM1-D1 ag cf: confirmation of human OPRM1-OPRD1 heterodimerization agonists; shares compounds with MOR-DOR ag; cells, MOR-DOR heterodimerization, luminescence complementation; activation, % at 9.3 µM; 830 tested, 45% active
HTR5A ag ctr2: counter-screen for OPRM1-OPRD1 agonists: human HTR5A agonism. shares compounds with MOR-DOR ag. HTR5A agonist counterscreen, cell luminescence. activation, % at 9.3 µM. 830 tested, 8% active; in the data active = activation above about 17%
Numbers stand for hits; 0 = inactive; - = not tested or not shown. Cut-off read from the data, not from the text of the source, unless noted: active = activation above about 18%; inactive = the rest.

SMILES	OPRM1-OPRD1 inv	MOR-DOR ag	HTR5A ag ctr	HTR5A inv ctr	OPRM1-D1 ag cf	HTR5A ag ctr2
CCOc1ccc(C=NC23CN4CN(CN(C4)C2)C3)cc1	0	0	0	0	-	-
COc1ccc(C2NCCc3c2[nH]c2ccccc32)cc1COc1ccc(F)cc1 (stereo not given)	0	20.2	0	0	24.3	0
Cc1sc2ncnc(NCC(c3ccccc3)N(C)C)c2c1C (stereo not given)	0	0	0	0	-	-
O=C1C(O)=CC(=C(c2ccccc2)c2ccccc2)c2ccccc21	0	20.0	0	0	0	0
CCOC(=O)/C=C1\SCC(=O)N1CC(=O)Nc1ccc(OC)c(OC)c1	0	0	0	0	-	-
CCn1c(C)nc2cc(C(=O)N/N=C(\C)c3ccc(N4CCOCC4)cc3)ccc21	0	0	0	0	-	-
Cc1cc(/C=C2\SC(=Nc3ccc(F)cc3)NC2=O)c(C)n1-c1ccc(S(N)(=O)=O)cc1	0	125	0	0	24	0
CC(C)Oc1ccc(C2NC(=O)c3ccccc3O2)cc1 (stereo not given)	0	0	0	0	-	-
Cc1cccc(C)c1NC(=O)CN(C)C(=O)CSC(=S)N1CCCC1	0	0	0	0	-	-
COc1ccc(S(=O)(=O)N(Cc2ccccc2)Cc2nc3ccccc3c(=O)[nH]2)cc1	0	0	0	0	-	-
Cc1ccc2nc(-c3ccccc3)cc(C(=O)NCC(c3ccco3)N(C)C)c2c1 (stereo not given)	0	35.9	0	0	0	0
O=C(OC1C2CCC1C1CN(CCc3ccccc3)CC12)c1ccccc1 (stereo not given)	0	18.1	0	0	59.9	0
OCC1(CCc2ccccc2)CCN(Cc2ccccc2Cl)CC1	0	55	0	0	86	0
Cc1nc(NCC(c2ccccc2)N(C)C)c2c(C)c(C)sc2n1 (stereo not given)	0	37	0	0	48	0
Cc1ccc(SC(=O)c2c([N+](=O)[O-])c(C)nn2C)cc1	0	0	0	0	-	-
COc1cc2c(cc1OC)C(c1cccs1)N(C(=O)c1cccc(S(=O)(=O)N(C)C)c1)CC2 (stereo not given)	0	0	0	0	-	-
COc1ccccc1-c1nnc(SCC(=O)NCc2cccs2)n1N	0	0	0	0	-	-
O=C(NNc1cc(Cl)cc(Cl)c1)c1cccs1	0	0	0	0	-	-
Cc1ccc2sc(N(CCCN(C)C)C(=O)c3ccc(S(=O)(=O)N(C)Cc4ccccc4)cc3)nc2c1C	0	40	0	0	0	0
FC(F)(F)c1cnc(Nc2ccc(N3CCOCC3)cc2)c(Cl)c1	0	28.1	0	0	0	0
CN(C)CCCN(C(=O)c1ccc(S(=O)(=O)N2CCc3ccccc3C2)cc1)c1nc2c(F)cc(F)cc2s1	0	341	0	0	396	0
CCOc1ccc(C2C(C#N)=C(N)N(c3sc4c(c3C#N)CCCC4)C3=C2C(=O)CCC3)cc1 (stereo not given)	0	79	0	0	0	0
O=C(O)c1ccc(Cn2cnc3c(=O)[nH]cnc32)cc1	0	0	0	0	-	-
Cc1sc(NC(=O)CSc2nnc3scc(-c4ccccc4)n23)c(C#N)c1C	0	19.5	0	0	0	0
C=CCN1C(=O)c2oc3ccccc3c(=O)c2C1c1ccc(O)c(OC)c1 (stereo not given)	0	0	0	0	-	-
SMILES	OPRM1-OPRD1 inv	MOR-DOR ag	HTR5A ag ctr	HTR5A inv ctr	OPRM1-D1 ag cf	HTR5A ag ctr2
CCc1ccc(OCC(=O)Nc2ccc(S(=O)(=O)N3CCCC3)cc2)c(Br)c1	0	19.4	0	0	0	0
Cc1ccccc1N1CCN(C2CCCN(C(=O)CCC(=O)N(C)C)C2)CC1 (stereo not given)	0	0	0	0	-	-
CN(C)CCCN(C(=O)c1ccc(S(=O)(=O)N2CCCCCC2)cc1)c1nc2ccc(F)cc2s1	0	155	0	0	0	0
N#Cc1nc(NCC(F)F)nc(Nc2cc(F)cc(F)c2)n1	0	20.9	0	0	0	0
COc1ccc(-c2cc(=O)oc3cc(OCC(=O)NCc4ccccn4)ccc23)cc1	0	0	0	0	-	-
Cc1ccc2nc(N3CCN(c4cccc(C)c4C)CC3)c3nnnn3c2c1	0	0	0	0	-	-
Cc1csc(NC(=O)c2cc3c(C)nn(Cc4ccccc4Cl)c3s2)n1	0	0	0	0	-	-
CCCCCCCCCCCCCCCC[N+](C)(C)CCN(Cc1ccc(OC)cc1)c1ncccn1	0	29	0	0	35	0
CN1CCN(C(c2ccc(Cl)cc2)c2cc(Cl)c3cccnc3c2O)CC1 (stereo not given)	0	0	0	0	-	-
O=C(Nc1ccc2c(c1)C(=O)N(c1ccccc1)C2=O)c1cccs1	0	18.4	0	0	0	0
CN(C)C(CNC(=O)c1ccc(Br)cc1)c1ccco1 (stereo not given)	0	43.2	0	0	36.6	0
Clc1ccccc1OCCCOc1cccc2cccnc12	0	0	0	0	-	-
O=C1OCCN1C(=O)[C@H]1[C@H](c2ccc(Cl)cc2)C(c2ccc(F)cc2)=NN1c1ccccc1	0	0	0	0	-	-
COc1ccc(OC)c(NC(=O)NNC(=O)CCCOc2ccc(Cl)cc2C)c1	0	0	0	0	-	-
Cc1noc(C)c1Cc1c(Cl)cccc1Cl	0	0	0	0	-	-
COc1cccc(N2CCN(c3ncnc4c3[nH]c3ccc(F)cc34)CC2C)c1 (stereo not given)	0	43.0	15.2	0	0	0
OCC1(CCc2ccccc2)CCN(Cc2cc(F)ccc2-n2cccn2)CC1	0	78	0	0	92	0
COc1ccc(C[C@H]2CN3C(=NC[C@@H]3Cc3ccccc3)N2CCNC(=O)c2ccc(C)c(Br)c2)cc1	0	22.4	0	0	0	0
CCN(c1ccccc1)S(=O)(=O)c1cccc(C(=O)N2CCN(S(=O)(=O)c3ccccc3)CC2)c1	0	0	0	0	-	-
COc1cccc(-c2nc(NCc3ccco3)c3ccccc3n2)c1O	0	25.6	0	0	0	23.8
O=C(N/N=C/c1ccco1)c1ccc(NC(=O)c2ccccc2Cl)cc1	0	0	0	0	-	-
CN1CC(=O)N(CC(=O)NCc2ccc3c(c2)OCO3)C1=O	0	0	0	0	-	-
Cc1cc(C(=O)NCC(c2ccco2)N(C)C)ccc1[N+](=O)[O-] (stereo not given)	0	34.4	0	0	25.6	0
Cc1nc2cc(NC(=O)c3ccc([N+](=O)[O-])s3)ccc2s1	0	30	0	0	0	0
COc1ccc(CN2CCC(N(CCc3ccccc3)Cc3ccccc3)CC2)c(OC)c1	0	107	0	0	0	0
CC(=O)Nc1ccc(S(=O)(=O)N2CCC(C(=O)NCCC(=O)Nc3nccs3)CC2)cc1	0	0	0	0	-	-
Oc1ccc(Cl)cc1N=Cc1sc2ccccc2c1Cl	0	0	0	0	-	-
